Compounds with a hit are over-represented: about 8% of the library has one in this group of screens.
Lassa entry = Lassa virus entry inhibition | Lassa virus pseudotyped entry inhibition, cell-based qHTS | Potency, µM (series often up to 49.2 µM), hits mostly inhibitors | hit rate 4.1% among 18,000 | AID 720533
MARV entry inh = blocks Marburg virus binding or cell entry; AID 720532; Potency, µM (top dose mostly 49.2 µM), usual class: inhibitors; hit rate 6.5% among 18,000; Marburg virus pseudotype entry/binding inhibition, cell-based
Large screens that a line does not name were inactive; ! = repeats disagree. Calls come from the whole dose curve; tested in HEK293 cells.

CCn1c(-c2nonc2N)nc2c(C#CC(C)(C)O)nc(OCC(N)c3ccccc3)cc21 (stereo unspecified)	MARV entry inh 3.1µM (no result: Lassa entry)
CCN(CC)CCOCCOC(=O)C1(c2ccccc2)CCCC1	MARV entry inh 7.1µM!
CCC(C)[C@H]1O[C@]2(C=C[C@@H]1C)C[C@@H]1C[C@@H](C/C=C(\C)[C@@H](O[C@H]3C[C@H](OC)[C@@H](O[C@H]4C[C@H](OC)[C@H](NC(C)=O)[C@H](C)O4)[C@H](C)O3)[C@@H](C)/C=C/C=C3\CO[C@@H]4[C@H](O)C(C)=C[C@@H](C(=O)O1)[C@]34O)O2 (stereo partly specified)	Lassa entry 13µM, MARV entry inh 8.9µM
COC(=O)c1c(C(=O)OC)c2c3ccccc3cc(C3CC3)n2c1C(=O)OC	none
CC1=C(/C=C/C(C)=C/C=C/C(C)=C/C(=O)Nc2ccc(O)cc2)C(C)(C)CCC1	Lassa entry 7.1µM!, MARV entry inh inconclusive
CCN(CC)CCOC(=O)C(C)(c1ccccc1)c1ccccc1	Lassa entry inconclusive, MARV entry inh 28µM
CC1=C2[C@H](O)[C@H]([C@@H](C)C(=O)NCCC(C)C)CC[C@@]2(C)C=CC1=O	none
CC(C)[C@@]1(NC(=O)[C@H]2CC3c4cccc5[nH]cc(c45)C[C@H]3N(C)C2)O[C@@]2(O)C3CCCN3C(=O)[C@@H](Cc3ccccc3)N2C1=O (stereo partly specified)	MARV entry inh 8.9µM
CCN1C(=NCCCOC(C)C)N[C@H](c2ccccc2)[C@H](C(=O)OC)[C@H]1C	none
CC(C)[C@@]1(NC(=O)[C@@H]2C[C@H]3c4cccc5[nH]cc(c45)C[C@@H]3N(C)C2)O[C@]2(O)[C@H]3CCCN3C(=O)[C@H](Cc3ccccc3)N2C1=O	MARV entry inh inconclusive
COc1ccc(/C=C/C(=O)c2cc(O)ccc2O)cc1	Lassa entry 0.89µM
CCOc1cc(N)c(Cl)cc1C(=O)NCC1CN(Cc2ccc(F)cc2)CCO1 (stereo unspecified)	none
CN[C@@H](C)Cc1ccccc1	none
CN1C2CC(OC(=O)C(CO)c3ccccc3)CC1C(O)C2 (stereo unspecified)	none
COC(=O)CC=C[C@@H](C)[C@@H](C=NO[C@H](C)CN1CCCc2nc(C)c(C)cc21)N[S+](=O)([O-])c1ccc(C)cc1	MARV entry inh inconclusive
CC1=C[C@@H](COCc2ccccc2)O[C@@]2(C1)C(=O)N(Cc1ccc(Br)cc1)c1ccccc12	none
CC(=O)Oc1c2c(c(CC=C(C)C)c3c1C(=O)C1=CC4CC5C(C)(C)OC(C/C=C(\C)C(=O)O)(C4=O)[C@]15O3)OC(C)(CCC=C(C)C)C=C2 (stereo partly specified)	Lassa entry inconclusive, MARV entry inh 2.8µM
COc1ccc2[nH]cc(CCNc3ncncc3-c3ccc(N(C)C)cc3)c2c1	MARV entry inh 16µM
Cc1cc2c(c(=O)n1Cc1ccccc1)[C@H]1O[C@](CCCCN3C(=O)c4ccccc4C3=O)(Cc3cc(C#N)ccc31)O2	MARV entry inh inconclusive
COc1c(O)c2c(=O)cc(OC)c3c4c(OC)cc(=O)c5c(O)c(OC)c(C[C@@H](C)OC(=O)c6ccccc6)c(c(c1C[C@@H](C)OC(=O)Oc1ccc(O)cc1)c23)c54	Lassa entry 32µM, MARV entry inh inconclusive
CC(=O)OC[C@H]1O[C@@H](ON=C[C@@H](C)[C@H](OCc2ccccc2)C(C)C)[C@@H](OC(C)=O)[C@@H](OC(C)=O)[C@@H]1OC(C)=O	none (no result: Lassa entry)
CN(Cc1cnc2nc(N)nc(N)c2n1)c1ccc(C(=O)N[C@H](CCC(=O)O)C(=O)O)cc1	MARV entry inh 32µM
CC1OC(=O)C(C(C)C)NC(=O)C(C(C)C)OC(=O)C(C(C)C)NC(=O)C(C)OC(=O)C(C(C)C)NC(=O)C(C(C)C)OC(=O)C(C(C)C)NC(=O)C(C)OC(=O)C(C(C)C)NC(=O)C(C(C)C)OC(=O)C(C(C)C)NC1=O (stereo unspecified)	Lassa entry 0.13µM, MARV entry inh 89µM
CC(=O)[C@@]1(O)CC[C@H]2[C@@H]3CCC4=CC(=O)CC[C@]4(C)[C@H]3CC[C@@]21C	none
COc1ccc2cc3[n+](cc2c1OC)CCc1cc2c(cc1-3)OCO2	Lassa entry 11µM!, MARV entry inh 10µM!
COC(=O)C1=C(C)N(CC#C[Si](C)(C)C)C(=O)N(C(C)=O)C1c1ccccc1 (stereo unspecified)	none
CCn1c(-c2nonc2N)nc2c(C#CC(C)(C)O)ncc(OC3CCNCC3)c21	MARV entry inh 4µM (no result: Lassa entry)
O[C@H](CC#CCOc1ccccc1)COCc1ccccc1	none
COc1cc2c3cc1Oc1cc(ccc1O)C[C@@H]1c4c(cc(OC)c(O)c4Oc4ccc(cc4)C[C@@H]3N(C)CC2)CC[N+]1(C)C	none
CCc1ccc2c(c1)N(CC(C)CN(C)C)c1ccccc1S2 (stereo unspecified)	Lassa entry 18µM, MARV entry inh 14µM
C=C(CO[C@@H]1C=C[C@@H](c2ccccc2)O[C@@H]1CO)c1ccccc1	none
Cc1ccccc1Nc1oc(-c2ccccc2)nc1C=Cc1ccccc1	none
COC1=CC2C(=O)C(C(c3ccccc3)C2C)C1(C)O (stereo unspecified)	none
CN1C[C@H](C(=O)N[C@]2(C)O[C@]3(O)[C@H]4CCCN4C(=O)[C@H](Cc4ccccc4)N3C2=O)C[C@H]2c3cccc4[nH]cc(c34)C[C@@H]21	MARV entry inh inconclusive
Cc1cccc(CN2CCN([C@H]3C[S+](=O)([O-])N[C@H]3COCc3ccccc3)CC2)c1	MARV entry inh inconclusive
O=C(NN=C1C[C@@H](O)[C@H](O)[C@H]2[C@@H]3C(=O)N(C4CCCCC4)C(=O)[C@@H]3CC[C@@H]12)OCc1ccccc1	none
O=C(Cn1cc(COc2ccc([N+](=O)[O-])cc2)nn1)c1ccc(O)cc1	none
CCN(CC)CCOc1ccc(/C(=C(\Cl)c2ccccc2)c2ccccc2)cc1	Lassa entry 14µM! (no result: MARV entry inh)
O=[N+]([O-])c1ccc(O)c([N+](=O)[O-])c1	none
COC(=O)C1=C(C)N(Cc2ccccc2)C(=NCCc2c[nH]c3ccccc23)NC1c1cccc(F)c1 (stereo unspecified)	none (no result: Lassa entry)
COC(=O)C1=C(C)NC(C)=C(C(=O)OC(C)(C)CN(C)CCC(c2ccccc2)c2ccccc2)C1c1cccc([N+](=O)[O-])c1 (stereo unspecified)	Lassa entry 13µM, MARV entry inh inconclusive
CO[C@H](c1ccccc1Br)[C@H](C)C=CCCO	MARV entry inh inconclusive
CN(C)c1ccc2nc3ccc(=[N+](C)C)cc-3sc2c1	Lassa entry 11µM, MARV entry inh 3.5µM
COc1cc2c(cc1OC)[C@@H]1O[C@](c3ccsc3)(C2)OC2=C1C(=O)CC(C)(C)C2	none
O=C(CCCN1CCC2(CC1)C(=O)N(Cc1cccc(F)c1)CN2c1ccccc1)c1ccc(F)cc1	Lassa entry 16µM, MARV entry inh 8.9µM
COc1cc(OC)c2c(-c3ccccc3)cc(=O)oc2c1C(CCN1CCOCC1)c1ccc(N(C)C)cc1 (stereo unspecified)	Lassa entry inconclusive, MARV entry inh 10µM
c1ccc(C(O[C@H]2CCCN(CCc3ccc4c(c3)OCO4)C2)c2ccccc2)cc1	MARV entry inh inconclusive
COC(=O)C1=C(C)NC(C)=C(C(=O)O[C@@H]2CCCN(Cc3ccccc3)C2)[C@@H]1c1cccc([N+](=O)[O-])c1	Lassa entry inconclusive, MARV entry inh 14µM
COC(=O)C1=C(C)NC(C)=C(C(=O)OCC(C)=O)C1c1ccccc1[N+](=O)[O-] (stereo unspecified)	Lassa entry inconclusive
Fc1ccc(N2CCN(Cc3ccc4c(c3)CN(Cc3cccn3-c3cccnc3)CCO4)CC2)cc1	MARV entry inh inconclusive
O=C1NC(=O)C(N2CCc3ccccc32)=C1c1ccc(Cl)cc1	MARV entry inh inconclusive
COC(=O)CC=C1c2ccccc2[C@@H](O)[C@@H]1C	none
CN1[C@@H]2CC[C@H]1CC(O[C@@H](c1ccccc1)c1ccc(Cl)cc1)C2 (stereo partly specified)	Lassa entry 10µM, MARV entry inh 4.5µM
CCOC(=O)CN1C(=O)NC(CCc2ccccc2)C(C(=O)OC)=C1C (stereo unspecified)	none (no result: Lassa entry)
COc1cc2nc(N3CCN(C(=O)C4COc5ccccc5O4)CC3)nc(N)c2cc1OC (stereo unspecified)	MARV entry inh inconclusive
CCN1C(=O)NC(c2cccc(C(F)(F)F)c2)C(C(C)=O)=C1C (stereo unspecified)	none
c1ccc2c(c1)CCCC2C1=NCCN1 (stereo unspecified)	none
COc1ccc(OC)c(CN2CCCC(c3nc(C)ncc3-c3ccc(F)cc3)C2)c1 (stereo unspecified)	MARV entry inh inconclusive
COC(=O)[C@@H]1[C@@H](c2ccccc2)NC(=O)N(Cc2ccccc2)[C@@H]1C	none
COc1ccc([C@H]2C[C@H](n3cc(C4CC4)nn3)[C@@H](O)CN2C(=O)c2cccs2)cc1	none
COc1cc(O)cc(/C=C/c2ccccc2)c1	none
CC(=O)OC[C@H]1O[C@H](CC=NO[C@H](C)c2cn([C@@H]3COC[C@@H]3O)nn2)C=C[C@@H]1OC(C)=O	none

Bioassay records as filed in PubChem.
